Results on 35 compounds are retold here after PubChem BioAssay.

This test in a line: compound effects on differentiated 3T3-L1 adipocyte viability – cell-based, 3T3-L1 adipocytes, calcein-AM fluorescence, 48 h, basal, profiling panel (AID 1163). Also: test concentration not given here. As to conditions: 3T3-L1 adipocytes viability, higher = more signal.
In the case of `CCCCCCc1nc(C2CC2)cc2c1[Si](C(C)C)(C(C)C)OC2`, the z-score is 0.865.

Consider `COc1ccc([Si](C)(C)[C@H]2[C@H](CCO)O[C@@]3(C(=O)N(Cc4cccc(N5C(=O)COc6ccccc65)c4)c4ccccc43)[C@@H]2C)cc1`, for which the z-score was 0.167.

For the compound `C=C(/C(=C/C[C@H](OC(=O)c1ccncc1)c1ccc(CO)o1)c1cc(C(=O)OC)ccc1OC)C(C)C`, the z-score is -0.0308.

With `COC(=O)[C@@]1(Cc2ccccc2N=[N+]=[N-])N=C(c2ccc(OCCCO)cc2)O[C@H]1c1ccccc1N=[N+]=[N-]`, the z-score was 0.342.

Turning to `O=C1O[C@H](c2ccccc2)[C@H](c2ccccc2)N2[C@H]1[C@@H](C(=O)Nc1nc3ccccc3s1)[C@]1(C(=O)Nc3ccccc31)[C@H]2c1ccc(OCCO)cc1`, the z-score is 0.0354.

On to `C=CCC(OC(C)=O)[C@@H]1[C@@H](N(Cc2cc3ccccc3o2)C(=O)c2ccc(C)cc2)c2cc(OCCCO)ccc2N1C(=O)Cc1ccc(OC)cc1` (stereo not given in full), for which the z-score is 0.426.

For the compound `C[C@@H]1ON(c2ccc(C(=O)OC(C)(C)C)cc2)[C@H](c2ccc(O)cc2)[C@H]1C(=O)N1C(=O)OC[C@H]1Cc1ccccc1`, the z-score is 0.82.

In the case of `C=CCNC(=O)[C@H]1[C@@H]2C(=O)O[C@@H](c3ccccc3)[C@@H](c3ccccc3)N2[C@@H](c2ccc(O)cc2)[C@]12C(=O)Nc1ccc(C#CC3(O)CCCCCC3)cc12`, the z-score was 0.0111.

In the case of `CCCC[C@@H]1C[C@H]1[C@@H](NC(=O)Cc1ccccc1)c1ccc(-c2ccccc2)cc1`, the z-score was -0.12.

With `C=C(COC)/C(=C/C[C@H](OC(=O)c1ccncc1)c1ccccc1OCCO)c1cnc2ccccc2c1`, the z-score was 0.688.

In the case of `[N-]=[N+]=Nc1ccccc1[C@@H]1OC(c2ccc(OCCCO)cc2)=N[C@]1(Cc1ccccc1)C(=O)NCC(O)CO` (stereo not given in full), the z-score was 0.509.

On to `CC(C)N1CC=CC23O[C@@H]4C=CCOC(=O)[C@@H]4[C@H]2C(=O)N(CCCO)[C@@H]3C1=O` (stereo not given in full), for which the z-score is 2.67.

For the compound `CC(c1ccccc1)C(O)C1C=CC2C(=O)N(c3ccccc3)C(=O)C2N1Nc1ccc([N+](=O)[O-])cc1` (stereo not given), the z-score is -0.755.

For `CC(C)C(CO)N1C(=O)[C@@H]2C3C(=O)OCCC/C=C\[C@H]3OC23C=CCN(C(C)(C)C)C(=O)[C@@H]13` (stereo not given in full), the z-score was -0.496.

For the compound `COCCCNC(=O)[C@@]1(Cc2ccccc2N=[N+]=[N-])N=C(c2ccc(OCCCO)cc2)O[C@H]1c1ccccc1`, the z-score is 0.538.

As for `CN1C(=O)C2C=CC(C(O)c3ccc(F)cc3)N(Nc3ccccc3)C2C1=O` (stereo not given), the z-score was -1.02.

In the case of `COCCOC(=O)N1C(=O)[C@@]2(c3cc(C#CC4=CCCCC4)ccc31)[C@H](c1ccc(OCCO)cc1)N1[C@H](c3ccccc3)[C@H](c3ccccc3)OC(=O)[C@H]1[C@@H]2C(=O)NC[C@H](O)c1ccccc1`, the z-score is 0.72.

With `COC(=O)C1=CC(CCCO)=CC(C2CC2)N(C)C=C1C(=O)OC` (stereo not given), the z-score was 0.435.

As to `O=C(NCC(F)(F)F)[C@@H]1c2ccccc2C(=O)N(Cc2ccc(OC(F)(F)F)cc2)[C@H]1c1ccc(CO)cc1`, the z-score is -0.302.

As to `COc1cccc(/C=C/C=O)c1`, the z-score is -0.132.

Take `COC(=O)C(CC#Cc1ccc2c(c1)[C@]1(C(=O)N2)[C@H](c2ccccc2OCCO)N2[C@H](c3ccccc3)[C@H](c3ccccc3)OC(=O)[C@H]2[C@@H]1C(=O)NC[C@H](O)c1ccccc1)C(=O)OC`: the z-score was -0.625.

As for `CC(C)OC(=O)C=C1C[C@@H](c2ccc(C(F)(F)F)cc2)O[C@@H](c2ccc(C(F)(F)F)cc2)O1`, the z-score was -0.168.

Take `CN(C)C(=O)[C@@]1(Cc2ccccc2CN=[N+]=[N-])N=C(c2ccc(OCCCO)cc2)O[C@H]1c1ccccc1CN=[N+]=[N-]`: the z-score was -0.182.

For the compound `CCCNC(=O)[C@@]1(c2ccc([N+](=O)[O-])cc2)CC(=O)N(C2CCCCC2)[C@@H]1c1ccc(CO)cc1`, the z-score was 0.29.

Consider `CC(C)N1C(=O)C[C@@](C(=O)NCCCN(C)C)(c2ccc([N+](=O)[O-])cc2)[C@H]1c1ccc(CO)cc1`, for which the z-score is 0.165.

On to `O=C1N(Cc2ccccc2)Cc2ccccc2[C@@H]2OC(c3ccc(OCCCO)cc3)=N[C@]12CCS(=O)(=O)c1ccccc1`, for which the z-score is -1.46.

As for `COC(=O)[C@@]1(Cc2ccc(OC)cc2)[C@@H]2C(=CC(=O)[C@H]2CC(=O)C(=O)N(C)C)CN1C(=O)c1ccccc1`, the z-score was 0.271.

Regarding `COc1ccc([Si](C)(C)[C@@H]2[C@@H](CC(=O)N3Cc4ccccc4C[C@H]3CO)O[C@]3(C(=O)N(C)c4ccccc43)[C@H]2C)cc1`, the z-score is 0.0677.

Turning to `C=C[C@@H](COC(C)=O)N(C(=O)OC(C)(C)C)S(=O)(=O)c1ccc(Br)cc1`, the z-score was 0.104.

Consider `C=CCOC(=O)[C@H]1[C@@H]2C(=O)O[C@@H](c3ccccc3)[C@@H](c3ccccc3)N2[C@@H](c2ccc(OCCOC(=O)[C@@H]3C[C@@H]4C(=O)N[C@@H](CCCCNC(C)=O)C(=O)N4[C@@H]3c3ccc(O)cc3)cc2)[C@]12C(=O)Nc1ccc(I)cc12`, for which the z-score was 0.522.

As to `O=c1n(-c2ccccc2)c(=O)n2n1CC(COc1ccccc1)=C([C@H](O)CCc1ccccc1)[C@@H]2CO`, the z-score was 0.725.

In the case of `CN(C)C(=O)[C@]1(CCS(=O)(=O)c2ccccc2)N=C(c2ccc(OCCCO)cc2)O[C@@H]1c1ccccc1N=[N+]=[N-]`, the z-score is 0.503.

For the compound `COC(=O)[C@@]1(Cc2ccccc2)[C@@H]2C(=CC(=O)[C@H]2CC(=O)C(=O)N(C)C)CN1C(=O)c1ccccc1`, the z-score is 0.108.

With `CCOC(=O)C[C@H]1[C@H](OC(=O)Cc2ccc3c(c2)OCO3)[C@@H](NC(=O)Cc2ccc(OC)cc2)c2cc(OCCCO)ccc2N1C(=O)c1ccc2ccccc2n1`, the z-score was 0.189.

For the compound `CC1CC/C=C\[C@H]2OC34C=CCN(C(C)C)C(=O)[C@H]3N(CCCCCCO)C(=O)[C@@H]4C2C(=O)O1` (stereo not given in full), the z-score is 1.53.
